The whole screen tested about 1,800 compounds, of which fewer than 10 were called active. About 16% were inconclusive and are not listed.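 Rule for the calls: active = compound lowering the normal-ribosome reporter at least twice as much as the humanized-ribosome reporter, growth loss under a set limit; inconclusive = no clear call, values can overlap the other calls; inactive = the rest.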 The list is a sample of the results. Entries with a potency or affinity are not part of this list.
assay: E. coli strain growth, wild-type against G2058 humanized RFP mutant – G2058 mutant RFP vs wild-type GFP, cherry-pick, two tests, dose response (AID 1035470); settings: E. coli WT-GFP vs G2058-humanized RFP, fluorescence, 24 h; series mostly up to 50 µM

outcome, inactive:
COC(=O)CNC(=O)COC(=O)c1ccc(Cl)nc1
CC(OC(=O)CCc1nc2ccccc2c(=O)[nH]1)C(=O)c1ccc(Br)cc1 (configuration not stated)
C(=C/c1nccc2c1[nH]c1ccccc12)/c1ccc2c(c1)OCO2
O=C(Nc1cc(S(=O)(=O)N2CCOCC2)ccc1N1CCOCC1)c1ccc([N+](=O)[O-])s1
Cc1cc(Br)cn2c(Cc3cccc(Cl)c3)c(-c3ccco3)nc12
Cc1nc2ccccn2c1C(=O)Nc1ccc(Cl)cc1
COC(=O)c1ccc(CSc2nc3ccccc3s2)o1
C[C@@H]1CCCCO[C@@H](CN(C)C(=O)CCCN(C)C)[C@H](C)CN([C@@H](C)CO)C(=O)c2cc(NC(=O)Nc3cccc4ccccc34)ccc2O1
Cc1nc(Nc2ccccc2)sc1C(=O)Nc1ccccc1
Cn1c(=O)c2c(ncn2CC(O)CNc2ccc(F)cc2)n(C)c1=O (configuration not stated)
CC1Cc2cc(S(=O)(=O)N3CCN(c4cccc(Cl)c4)CC3)ccc2N1C(=O)C1CC1 (configuration not stated)
Nc1ccccc1C#CC(=O)c1ccccc1
Cn1cc(CN2CCCC(C(=O)c3cccs3)C2)c(-c2cccc(Cl)c2)n1 (configuration not stated)
CC(=O)N1c2c(cc(Br)cc2S(=O)(=O)N2CCCCC2)CC1C (configuration not stated)
CC(OC(=O)COc1ccccc1)C(=O)NC1CCCC1 (configuration not stated)
O=C(CCNC(=O)c1ccco1)Nc1cccc(Br)c1
CC1(C)CC2CC(C)(CN2c2ncnc3ccccc23)C1 (configuration not stated)
CS(=O)(=O)N(CC(=O)N1CCc2ccccc2C1)c1cccc(Br)c1
O=S(=O)(NCc1cc(-c2ccccc2)no1)c1ccccc1Cl
CC(=O)c1ccc(-c2cccc([C@H]3[C@@H]4C=CC[C@@H](C)[C@@H]4C(=O)N3Cc3ccccc3)c2)cc1
O=C(NC1CCCCC1)C(c1cccc2ccccc12)n1c(=O)c(-c2ccco2)nc2ccccc21 (configuration not stated)
CC(C)(C)CC(=O)NCCc1csc(-c2ccccc2)n1
Cc1cccc(NC(=O)CN(C)S(=O)(=O)c2cccs2)c1
Cc1ccc2oc(C(=O)N(C)Cc3ccc(C)o3)c(C)c2c1
O=C(NCc1cccnc1)C1CCN(S(=O)(=O)c2cc([N+](=O)[O-])ccc2Cl)CC1
COc1ccc(CNC(=O)c2sc3nc4c(c(C(F)(F)F)c3c2N)CCC4)cc1OC
CSc1ccccc1OCc1cc(C(=O)N(C)Cc2nonc2C)no1
O=C1Nc2ccc(F)cc2C12Nc1ccccc1-c1nnc(SCc3ccccc3)nc1O2 (configuration not stated)
COc1cccc(NC2=Nc3cccc4cccc2c34)c1
COCc1nnc(NC(=O)c2ccc(S(=O)(=O)N3CCCC3)cc2)o1
O=C(COc1cccc2c1CCN(Cc1ccc(Br)cc1)C2=O)N1CCOCC1
Cc1cccc(OCc2nc(C#N)c(N3CCCC3)o2)c1
Cc1onc(-c2c(Cl)cccc2Cl)c1C(=O)Nc1ccc(Cl)cn1
NS(=O)(=O)c1ccc(NC(=O)CCC(=O)O)cc1
Cc1ccc(NC(=O)C[n+]2cc(-c3ccccc3)n3c2CCC3)cc1
Cc1ccc(S(=O)(=O)Nc2ccc3c(c2)C(=O)N([C@@H](C)CO)C[C@@H](C)[C@H](CN(C)C(=O)c2ccccc2)OCCCC[C@@H](C)O3)cc1
COc1ccc(NC(=O)Nc2cccc3c2O[C@@H](CN(C)S(=O)(=O)c2ccc(Cl)cc2)[C@H](C)CN([C@@H](C)CO)C3=O)cc1
O=C1c2ccccc2C(=O)N1CCc1c[nH]c2ccccc12
CC(=O)Cc1cc(O)c2ccccc2c1OC(=O)c1ccc(Br)cc1
COc1ccc(CC(=O)NC(C)c2ccc3ccccc3c2)cc1 (configuration not stated)
Fc1ccc(Br)cc1SCCc1ccncc1
C[C@@H]1CCCCO[C@@H](CN(C)C)[C@H](C)CN([C@@H](C)CO)C(=O)c2cc(NC(=O)Nc3cccc4ccccc34)ccc2O1
Cc1onc(-c2ccccc2)c1C(=O)Oc1ccccc1
COC(=O)c1ccc2nc(-c3ccc(OC)c(OC)c3)c(Cc3ccc(C)cc3)n2c1
COc1ccc(C(=O)NCCC2=CCCCC2)cc1[N+](=O)[O-]
C[C@H]1CN([C@@H](C)CO)C(=O)CCCn2nncc2CO[C@@H]1CN(C)Cc1ccccc1C(F)(F)F
COc1ccc(N2C(=O)C3C(c4ccc(C(=O)O)cc4)NC(Cc4ccccc4)(C(=O)O)C3C2=O)c([N+](=O)[O-])c1 (configuration not stated)
Cc1ccc2nc(-c3ccc(Cl)cc3)c(Cc3ccccc3C(F)(F)F)n2c1
COc1ccc2cc(CO)c3cc(OC)c(OC)cc3c2c1
CC(C)(C)NC(=O)C(c1ccncc1)N(Cc1ccc(F)cc1)C(=O)c1ccc(-c2ccccc2)[nH]1 (configuration not stated)
Cc1noc(C)c1NC(=O)N(C)C[C@H]1OCCCC[C@@H](C)Oc2ccc(NC(=O)Nc3cccc4ccccc34)cc2C(=O)N([C@@H](C)CO)C[C@H]1C
Cn1c(CCN2CCOCC2)nc2cc(NC(=O)c3cccs3)ccc21
COc1ccccc1C(C(C(=O)c1ccccc1)N1CCOCC1)N1CCOCC1 (configuration not stated)
Cc1cccc(-c2ccc([C@H]3[C@@H](CO)N4CCCCN(S(=O)(=O)c5ccccc5C)C[C@H]34)cc2)c1
CCc1cc(CN2CCOCC2)c(NC(=O)c2ccccc2)s1
COc1ccccc1CC(=O)NCCc1c[nH]c2ccccc12
Cn1c(=O)n(C)c2cc([N+](=O)[O-])c(N3CCN(C(=O)c4cccc(F)c4)CC3)cc21
O=C(CSCc1ccc(Br)cc1)NCc1ccccn1
Cc1ccc(CCN2C(=O)c3ccccc3C2C(=O)NCc2cccnc2)cc1 (configuration not stated)
CS(=O)(=O)c1ccc(Cl)c(NC(=O)COC(=O)c2c(Cl)cccc2Cl)c1
COCC#Cc1ccc2c(c1)O[C@H](CN(C)C(=O)c1ccccc1)[C@@H](C)CN([C@H](C)CO)S2(=O)=O
Cc1noc(C)c1NC(=O)Nc1ccc2c(c1)C(=O)N([C@H](C)CO)C[C@H](C)[C@H](CN(C)C(=O)Nc1ccc3c(c1)OCO3)OCCCC[C@H](C)O2
